# Results published in PubChem BioAssay (Tox21).
# Where “and” joins values, the source holds several entries; their conditions need not be identical. Equal values may be shown once. Records with an inconclusive call do not appear. A call without a number means that no potency is given here. Where a structure was tested more than once in an assay, its records may differ in their call. Calls of active or inactive are those of the source. Calls follow the shape of the full dose curve.
# Molecular target: 5-hydroxytryptamine receptor 2A (Homo sapiens) (UniProt P28223)
# Sequence (P28223 whole entry, looked up): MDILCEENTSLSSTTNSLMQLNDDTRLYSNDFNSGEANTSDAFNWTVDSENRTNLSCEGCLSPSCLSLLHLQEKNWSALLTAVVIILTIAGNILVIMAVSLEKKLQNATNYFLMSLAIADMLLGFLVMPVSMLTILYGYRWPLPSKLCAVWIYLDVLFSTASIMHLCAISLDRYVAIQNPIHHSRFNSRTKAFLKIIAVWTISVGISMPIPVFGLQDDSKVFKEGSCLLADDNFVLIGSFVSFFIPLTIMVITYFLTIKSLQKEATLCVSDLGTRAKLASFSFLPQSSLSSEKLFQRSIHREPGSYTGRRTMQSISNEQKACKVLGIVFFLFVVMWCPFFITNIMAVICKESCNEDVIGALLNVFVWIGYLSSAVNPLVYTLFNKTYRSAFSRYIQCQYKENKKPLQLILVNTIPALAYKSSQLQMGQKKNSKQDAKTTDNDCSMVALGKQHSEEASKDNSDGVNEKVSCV
# Assay: 5-hydroxytryptamine receptor 2A (HTR2A) small molecule antagonists, cell-based qHTS assay (AID 1963586); also: nearly all actives have a fitted effect of over 45% in size
# Details: HTR2A-CHO cells, DOI-induced calcium flux, fluorescence; series mostly up to 61.5 µM; activity, negative = inhibition: at the top concentration
# From the text: National Center for Advancing Translational Sciences [NCATS]
# Division of Preclinical Innovation [DPI]
# U.S. Environmental Protection Agency [EPA]
# National Institutes of Environmental Health Sciences [NIEHS]
# National Toxicology Program [NTP]
# U.S. Food and Drug Administration [FDA]
# The HTR2A receptor is a subtype of the 5-HT2 receptor that belongs to the serotonin receptor family and is a G protein-coupled receptor (GPCR). The HTR2A-CHO cell line stably expressing human 5-hydroxytryptamine receptor 2A (HTR2A) can be used for screening antagonists of interactions between 5-HT2 and its ligands. The HTR2A-CHO calcium flux assay is a homogeneous fluorescence-based assay for detecting the intracellular calcium level using FDSS kinetic plate reader system.
# Tox21 Assay Protocol Summary:
# HTR2A-CHO cells were dispensed at 2000 cells/3uL/well in 1536-well black-clear bottom plates using a Multidrop Dispenser. After the assay plates were incubated at a 37 C/5% CO2 incubator for 18 h, 3 uL of Dye Loading Buffer was transferred to the assay plate by a Flying Reagent Dispenser. The assay plates were incubated at 37 C for 1h. For antagonist mode, 23 nL of compounds dissolved in DMSO, positive controls or DMSO only was transferred to the assay plate by a pin tool. After 5 min incubation at room temperature, 1.5 uL of 4-Iodo-2,5-dimethoxy-alpha-methylbenzeneethanamine hydrochloride (DOI) at 4nM was added to each well. The fluorescence intensity in the plates was measured using FDSS 7000EX kinetic plate reader for 3 min at 1 sec intervals.
# Potency is read from the fitted curve at half-maximal effect.
Structure (SMILES),Potency,"activity, negative = inhibition"
CC(=O)OCCC(C)C,inactive,–
CCCCCCOCCO,inactive,–
O=c1c(O)c(-c2ccc(O)cc2)oc2cc(O)cc(O)c12,–,-2.48% [at 28.5 µM] (inactive)
COc1ccc(C(Cl)=C(c2ccc(OC)cc2)c2ccc(OC)cc2)cc1,inactive,–
Cc1ccc([N+](=O)[O-])cc1S(=O)(=O)O,inactive,–
CCCOC(=O)NCCCN(C)C,inactive,–
OCC1CCCO1 (stereo not given),inactive,–
COc1cc(C=O)ccc1O,inactive,–
C=C(C)C1CC=C(C)C(OC(C)=O)C1 (stereo not given),inactive and 3.75 µM (active),–
CCCCOCCO,inactive,–
OCc1ccc(Cl)cc1Cl,–,32.3% [at 28.5 µM] (inactive)
CC1CCC2CC1C2(C)C (stereo not given),inactive,–
O=S(=O)(O)c1ccc2nc(-c3ccccc3)[nH]c2c1,–,-11% [at 28.5 µM] (inactive)
CCC(Cc1c(I)cc(I)c(N)c1I)C(=O)O (stereo not given),inactive and 3.65 µM (active),–
C=C(C)C(=O)O,–,-34% (inactive)
O=C(O)CC(C(=O)O)C(CC(=O)O)C(=O)O (stereo not given),–,-5.2% (inactive)
CCc1cccc(O)c1,inactive,–
CC1=CC(C)(C)Nc2ccccc21,inactive,–
Cc1ccc2c(n1)Oc1ccc(C(C)C(=O)OCC(=O)N(C)C)cc1C2 (stereo not given),–,-18.1% [at 28.5 µM] (inactive)
Nc1ccc(S(=O)(=O)Nc2cnc3ccccc3n2)cc1,inactive,–

Structure (SMILES),Potency,"activity, negative = inhibition"
CCCCCCCCCCCCc1ccccc1O,–,-15.9% (inactive)
Cc1cc(=O)oc2cc(O)ccc12,inactive,–
CCOC(=O)NNc1nncc2ccccc12,inactive,–
C=C(C)OC(C)=O,inactive,–
Cc1ccc2ncccc2c1,inactive,–
Clc1ccc(Sc2cc(Cl)c(Cl)cc2Cl)cc1,inactive,–
C#CC1(O)CC[C@H]2[C@@H]3CCC4=CCCC[C@@H]4[C@H]3CC[C@@]21C (stereo not given in full),–,3.63% [at 28.5 µM] (inactive)
O=[N+]([O-])c1ccccc1C(F)(F)F,inactive,–
CCCCCC1C(=O)CCC1CC(=O)OC (stereo not given),inactive,–
N[C@@H](Cc1cc(I)c(Oc2cc(I)c(O)c(I)c2)c(I)c1)C(=O)O,inactive,–
CCNC(=S)NCC,inactive,–
CCCCOCCOCCOC(C)=O,inactive,–
CCCCCC(N)=O,inactive,–
CC1=CC(=O)CC(C)(C)C1,inactive,–
CCO[Si](CCCNC(N)=O)(OCC)OCC,inactive,–
CC1=C(C)S(=O)(=O)CCS1(=O)=O,inactive,–
CCCCCCCCC,inactive,–
O=c1cc[nH]c(=O)[nH]1,inactive,–
CCCC(C)=O,inactive,–
Cn1c([N+](=O)[O-])cnc1COC(N)=O,inactive,–
